Rows were chosen to be rich in hits. Some 3.1% of all compounds tested hit in one or more screens of this group.
RGS4 inh: Inhibitors of Regulator of G Protein Signaling (RGS) 4: qHTS; Regulator of G-protein signaling 4 (Homo sapiens), P49798; Transcreener GDP fluorescence polarization, RGS4-accelerated GTP hydrolysis; Potency, µM (titrated, usually from 114 µM), inactives show at the top dose activity change, negative = inhibition, actives largely listed as inhibitors; hit rate 0.039% among 390,000; active = well fitted inhibition curve with a large enough effect; inconclusive = small, poorly fitted or top-dose-only effect; inactive = no such curve, though single readings can be large or run the other way; also: potency is read from the fitted curve at half-maximal effect; % is scaled to controls: 0 for no effect and ±100 for the full control effect; nearly all actives have a fitted effect of over 75% in size
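MLSMR compounds (23 nl, pin-transferred) preincubated 10 min at room temperature with a 500nM (2x) first reagent, then RGS4 at 900nM (2x) plus Transcreener GDP mix added; fluorescence polarization (620/688 nm) read before and after 90 min at 30 °C.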
uPA surface inh: qHTS for Inhibitors of Cell Surface uPA Generation. AID 540303, 2011. Potency, µM (doses to about 38.3 µM), inactives show at the top dose activity change, negative = inhibition, most hits filed as inhibitors. hit rate 0.31% among 330,000. cell surface uPA generation assay, qHTS; active = well fitted inhibition curve with a large enough effect; inconclusive = small, poorly fitted or top-dose-only effect; inactive = no such curve, though single readings can be large or run the other way; tested in mouse RAW 264.7 cells; also: potency is read from the fitted curve at half-maximal effect; % is scaled to controls: 0 for no effect and ±100 for the full control effect; nearly all actives have a fitted effect of over 55% in size
DRD3 antagonist: qHTS of D3 Dopamine Receptor Antagonist: qHTS; D(3) dopamine receptor (Homo sapiens), P35462; D3R cells, DiscoveRx beta-arrestin luminescence, antagonist mode; active compounds read low; max response, negative = inhibition, %; hit rate 2.5% among 360,000; in the data active = max response below about -50%; inconclusive = no clear call, values can overlap the other calls; also: % is scaled to controls: 0 for no effect and ±100 for the full control effect
Target sequence (P35462 whole entry, looked up): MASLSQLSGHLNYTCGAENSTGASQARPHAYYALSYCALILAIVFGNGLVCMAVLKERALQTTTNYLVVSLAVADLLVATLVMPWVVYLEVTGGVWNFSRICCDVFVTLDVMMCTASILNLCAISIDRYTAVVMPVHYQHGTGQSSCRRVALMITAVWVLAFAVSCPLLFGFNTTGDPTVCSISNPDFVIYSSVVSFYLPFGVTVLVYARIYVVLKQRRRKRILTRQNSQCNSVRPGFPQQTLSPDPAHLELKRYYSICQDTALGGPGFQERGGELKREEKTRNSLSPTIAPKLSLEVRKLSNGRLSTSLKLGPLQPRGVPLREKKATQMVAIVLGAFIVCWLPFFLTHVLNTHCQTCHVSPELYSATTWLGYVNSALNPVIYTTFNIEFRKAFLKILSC
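Cells expressing the human receptor were seeded at 1500 cells/well, incubated overnight at 37 degrees C in 5% CO2, then exposed to library compounds with dopamine controls for 90 minutes at 37 degrees C before luminescent detection.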
D3 ag: qHTS of D3 Dopamine Receptor Agonist: qHTS | D(3) dopamine receptor (Homo sapiens), P35462 | D3R DiscoveRx beta-arrestin cells, luminescence, 90 min | max activation, % | hit rate 0.58% among 410,000 | AID 652048, 2013; in the data active = max activation above about 30%; also: 0% is about no effect
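Agonist-mode cell screen: cells plated at 1500/well and incubated overnight at 37 °C, then exposed to library compounds for 90 min at 37 °C. Detection reagent was added for 30–60 min at room temperature, and luminescence was read.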
Active calls of the source: *; ? = inconclusive; nt = not tested or not shown.

SMILES	RGS4 inh	uPA surface inh	DRD3 antagonist	D3 ag
CCCCN(C)Cc1c(C)[nH]c2ccccc2c1=O	10%	-10%	0	-4
COc1ccc(CCNC(=O)CCN2C(=O)COc3ccccc32)cc1OC	4%	-3%	4	0
COc1ccc(C)cc1NC(=O)C(=O)NCC(c1cccnc1)N1CCN(c2ccccc2F)CC1 (configuration not stated)	-1%	nt	nt	-18
CCOc1ccc(C2NC(=O)C(C#N)=C(S)N2c2ccc(OC)cc2)cc1OC (configuration not stated)	?	-3%	-68*	0
Cc1ccc2c(c1)c1c(c(=O)n(-c3cccc(Cl)c3)c(=O)n1CC(=O)N1CCCC1)n2C	32%	nt	nt	8
Nc1nn(-c2ccccc2)c(N)c1N=Nc1cccc(F)c1	-4%	1.4µM*	-8	-3
CS(=O)(=O)N1CCN(CC2CC3C=CC2C3)CC1 (configuration not stated)	20%	nt	-28	-28
Cc1ccc(Oc2nc3c(c(=O)n(Cc4ccccc4Cl)c(=O)n3C)n2C)cc1C	8%	nt	nt	8
Cc1ccc2c(c1)C(=O)C(=O)N2c1ccc(Cl)cc1	-28%	9%	-55*	-56
Cc1[nH]c2c(Cl)cccc2c(=O)c1CN1CCCCCC1	7%	-4%	-90*	-15
CN1C2CCC1/C(=C\c1ccccc1F)C(=O)/C2=C/c1ccccc1F	-26%	-8%	-54*	-8
CN(C)CCC(=O)N1C/C(=C/c2ccccc2)C(=O)/C(=C\c2ccccc2)C1	?	-7%	-85*	-24
Cc1ccc(-n2nc(CO)c(C(=O)NCCc3ccccc3)n2)cc1C	7%	nt	nt	-6
CSc1nnc(NC(=O)c2ccc(S(=O)(=O)N3CCOCC3)cc2)s1	-18%	-2%	-59*	2
COC(=O)c1cc(NC(=O)Cn2ncc3c2-c2ccccc2OC3)cc(C(=O)OC)c1	10%	nt	nt	9
c1ccc(Nc2nc(N3CCOCC3)nc(N3CCOCC3)n2)cc1	-27%	14%	?	-4
OCCN1CCN(CC/C=C2/c3ccccc3Sc3ccc(Cl)cc32)CC1	-4%	-17%	-12	0
O=c1[nH]c2cc([N+](=O)[O-])c(NCCO)c([N+](=O)[O-])c2[nH]1	7%	-6%	-59*	-18
Cc1cccc2c1-c1sc(C(=O)NCCCN3CCN(c4cccc(Cl)c4)CC3)cc1CO2	20%	nt	nt	-3
COc1ccccc1CNC(=O)c1ccc2c(c1)nnn2C1CCCC1	-19%	nt	nt	-17
CCOC(=O)C1CCN(C/C=C/c2ccccc2OC)CC1	15%	nt	-68*	-57
COc1ccc(NC(=S)N2CCCN(Cc3cccc(Cl)c3)C2)cc1	16%	-2%	-80*	-13
COc1ccc(C(CNC(=O)CCNS(=O)(=O)c2ccc(Br)cc2)N2CCOCC2)cc1 (configuration not stated)	-10%	?	-5	-19
Cc1cccc(Cn2nnc3c(=O)[nH]c(C4CCCN(C(=O)c5ccc(C(C)(C)C)cc5)C4)nc32)c1 (configuration not stated)	-21%	nt	nt	-11
CN1CCN(C2(CNC(=O)c3ccc([N+](=O)[O-])cc3)CCCCC2)CC1	22%	nt	nt	-1
SMILES	RGS4 inh	uPA surface inh	DRD3 antagonist	D3 ag
CCOC(=O)c1cc(-c2ccc(C)cc2)nn1Cc1ccccc1	-25%	nt	nt	-1
Cc1ccc(CNC(=O)c2cc3cc(C)ccc3n2C)cc1	13%	nt	nt	10
CN(C)CC1CC/C(=C\c2ccc(O)cc2)C1=O (configuration not stated)	?	-10%	-61*	-14
CCCOc1ccc(CNC(=O)C(NS(=O)(=O)c2cccs2)C(C)C)cc1 (configuration not stated)	7%	nt	nt	4
Cc1nn(CC(=O)N2CCC(C)CC2)c(=O)c2cc3occc3n12	-2%	nt	nt	-6
CCC(c1nc2ccccc2[nH]1)N(CCCn1ccnc1)C(=O)c1ccc(C(F)(F)F)cc1 (configuration not stated)	nt	nt	12	2
CC(NC(=O)Cn1ncc(Cl)c(Cl)c1=O)C12CC3CC(CC(C3)C1)C2 (configuration not stated)	1%	-6%	-77*	-14
O=S1(=O)c2ccccc2N(Cc2ccccc2)c2ccccc21	-30%	nt	nt	-10
COc1ccc(N2C(=O)C(Cl)=C(Oc3cccc(OC)c3)C2=O)cc1	-118%	-9%	-58*	-18

Source: PubChem BioAssay
